The results in this text go back to PubChem BioAssay (Tox21).

Several values for one entry are separate records, joined by “and”; a condition that tells them apart may be missing. Equal entries are not always repeated. Results filed as inconclusive are left out. A structure can be active in one record and inactive in another. Activity calls are given as the source filed them. Calls come from the whole dose curve; as a rule, active = well fitted curve in the direction sought with a large enough effect in the repeat runs; inconclusive = weak or mixed curves; inactive = no such curve, though single readings can be large; an effect the other way counts as inactive or inconclusive.

Assay [1] can be described thus: A CellTox Green Cytotoxicity Assay to monitor cytotoxicity in HEK293 cells - 32 hour (AID 1224881). Note: nearly all actives have a fitted effect of over 40% in size. Note: potency is the fitted concentration of half-maximal effect. The method, boiled down: (§1)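 HEK293 cells premixed with CellTox Green dye were seeded at 600 cells/well and left 5 h at 37 C/5% CO2 before pin transfer of 23 nL compound in DMSO. Fluorescence from dye bound to dead-cell DNA was read during 40 h treatment.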
Assay [2] in a line: A CellTox Green Cytotoxicity Assay to monitor cytotoxicity in HepG2 cells - 0 hour (AID 1224882). Note: nearly all actives have a fitted effect of over 35% in size. In a few lines: (§2)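 HepG2 cells were seeded together with the CellTox Green dye at 600 cells/well, left 5 h at 37 C/5% CO2, then given compounds in DMSO. Fluorescence from dye bound to dead-cell DNA was read repeatedly over 40 h of treatment at 37 C.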
Assay [3] can be described thus: A CellTox Green Cytotoxicity Assay to monitor cytotoxicity in HEK293 cells - 8 hour (AID 1224884). Note: nearly all actives have a fitted effect of over 35% in size. Note: potency is the fitted concentration of half-maximal effect. In a few lines: as §1
The nature of assay [4]: qHTS RealTime-Glo MT Cell Viability Assay in HepG2 cells - 16 hour (AID 1224885). Note: nearly all actives have a fitted effect of over 50% in size. Note: potency is the fitted concentration of half-maximal effect. The method, boiled down:
(§3)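 Real-time, nonlytic viability: 600 HepG2 cells/well mixed with NanoLuc enzyme plus prosubstrate; 5 h settle, compound (DMSO) added by pintool; luminescence monitored over 40 h at 37 C.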
(qHTS replaces the single test concentration by a dilution series.)

Assay [5] can be described thus: qHTS RealTime-Glo MT Cell Viability Assay in HEK293 cells - 8 hour (AID 1224887). Note: nearly all actives have a fitted effect of over 50% in size. Note: potency is the fitted concentration of half-maximal effect. In a few lines: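 HEK293 cells mixed with RealTime-Glo reagents (NanoLuc plus cell-permeant prosubstrate) at 600 cells/well, preincubated 5 h at 37 C/5% CO2, then given 23 nL compound in DMSO. Nonlytic luminescence from viable cells was read at 0, 8, 16, 24, 32 and 40 h.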
Assay [6] is described as follows: A CellTox Green Cytotoxicity Assay to monitor cytotoxicity in HEK293 cells - 16 hour (AID 1224888). Note: nearly all actives have a fitted effect of over 35% in size. Note: potency is the fitted concentration of half-maximal effect. In a few lines:
as §1

Assay [7] can be described thus: qHTS RealTime-Glo MT Cell Viability Assay in HepG2 cells - 0 hour (AID 1224889). Note: nearly all actives have a fitted effect of over 50% in size. Note: potency is the fitted concentration of half-maximal effect. The method, boiled down: as §3
Assay [8] can be described thus: A CellTox Green Cytotoxicity Assay to monitor cytotoxicity in HepG2 cells - 8 hour (AID 1224890). Note: nearly all actives have a fitted effect of over 45% in size. Note: potency is the fitted concentration of half-maximal effect. The method, boiled down: as §2
The nature of assay [9]: A CellTox Green Cytotoxicity Assay to monitor cytotoxicity in HepG2 cells - 32 hour (AID 1224883). Note: nearly all actives have a fitted effect of over 50% in size. Note: potency is the fitted concentration of half-maximal effect. In a few lines:
as §2

Assay [10] can be described thus: qHTS RealTime-Glo MT Cell Viability Assay in HEK293 cells - 24 hour (AID 1224886). Note: nearly all actives have a fitted effect of over 50% in size. Note: potency is the fitted concentration of half-maximal effect. The method, boiled down: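 Cells + reagent dispensed (600 cells/well, HEK293) → 5 h at 37 C/5% CO2 → 23 nL compound in DMSO pinned → 40 h at 37 C → luminescence read at 0, 8, 16, 24, 32, 40 h.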

As for `O=[N+]([O-])c1ccc(O)cc1C(F)(F)F`, the Potency entry in assay [1], in assay [2], in assay [3], in [4], in [5] and in [6] was “inactive” in each case. Also, the Potency entry in assay [7] and in assay [8] was “inactive” each time.
With `O=C(Oc1ccccc1)Oc1ccccc1`, the Potency entry in assay [1], in assay [9], in assay [3], in assay [10], in assay [5] and in [8] was “inactive” each time.
For the compound `CCCCCCC1CCCC(=O)O1` (configuration not stated), the Potency entry in assay [1], in assay [9], in assay [4], in [10], in assay [5] and in assay [6] was “inactive” each time. In addition, the Potency result in assay [7] and in assay [8] was “inactive” throughout.
In the case of `CC1=Nc2ccccc2C1(C)C`, the Potency result in assay [1], in assay [3], in assay [4], in assay [10], in [5] and in [6] was “inactive” in each case. Also, the Potency entry in [7] was “inactive”. Moreover, the Potency in assay [9] is 43.7 µM (active).
For `CC(=O)[C@H]1CC[C@H]2[C@@H]3CCC4=CC(=O)CC[C@]4(C)[C@H]3CC[C@]12C`, the Potency in [1] is 24.4 µM (active) and 34.7 µM (active); in assay [9], 49 µM (active); in [10], 15.4 µM (active) and 17.4 µM (active); in assay [5], 13.7 µM (active); in assay [7], 6.88 µM (active) and 5.49 µM (active). Also, the Potency entry in assay [3], in assay [6] and in assay [8] was “inactive” each time.
For `CCCCCCCCCCCC(=O)OCC(C)OC(=O)CCCCC(=O)O` (configuration not stated), the Potency entry in assay [1], in [9], in [3], in [4], in [10] and in [5] was “inactive” in each case. Also, the Potency entry in assay [6], in assay [7] and in assay [8] was “inactive” throughout.
On to `CC(=O)CC(=O)Nc1ccc(S(=O)(=O)O)cc1`, for which the Potency result in assay [1], in assay [9], in assay [3], in assay [4], in [10] and in assay [5] was “inactive” in each case. Moreover, the Potency result in assay [6] and in assay [8] was “inactive” throughout.
Regarding `Cc1cc(C(C)(C)C)cc(C)c1CC1=NCCN1`, the Potency result in [1], in assay [9], in [3], in assay [4], in [10] and in [5] was “inactive” throughout. Moreover, the Potency entry in [6], in assay [7] and in assay [8] was “inactive” throughout.
For `NC(=O)c1cccc([N+](=O)[O-])c1`, the Potency entry in assay [1], in [9], in assay [3], in assay [4], in [10] and in assay [5] was “inactive” each time. In addition, the Potency entry in assay [6] and in [8] was “inactive” each time.
On to `CCCCCCCCCCCCCC[N+](C)(C)C`, for which the Potency in assay [1] is 29.9 µM (active) and 48.9 µM (active) and 26.8 µM (active); in assay [9] it was 10.6 µM (active) and 17.4 µM (active) and 21.3 µM (active); in [3], 47.3 µM (active) and 43.6 µM (active); in assay [4] it was 16.8 µM (active) and 48.9 µM (active); in assay [10], 16.8 µM (active) and 21.8 µM (active); in assay [5], 53.1 µM (active) and inactive. Moreover, the Potency in assay [6] is 47.3 µM (active) and 48.9 µM (active) and 47.7 nM (active); in assay [8] it was 18.8 µM (active) and 54.9 µM (active) and inactive. Besides, the Potency entry in assay [7] was “inactive”.
For `CCC(=O)OC(=O)CC`, the Potency result in [1], in assay [9], in assay [3], in [4], in assay [10] and in assay [5] was “inactive” in each case. The Potency result in assay [6], in assay [7] and in assay [8] was “inactive” throughout.
Turning to `CC(C)(C)c1ccc(C(O)CCCN2CCC(C(O)(c3ccccc3)c3ccccc3)CC2)cc1` (configuration not stated), the Potency in assay [1] is 8.49 µM (active); in assay [9], 5.35 µM (active); in assay [3] it was 21.3 µM (active); in [4], 7.56 µM (active); in assay [10] it was 5.35 µM (active); in [5] it was 8.49 µM (active). Also, the Potency in [8] is 15.1 µM (active). In addition, in assay [7], the Potency entry was “inactive”.
Consider `Oc1c(I)cc(Cl)c2cccnc12`, for which the Potency in assay [1] is 10.9 µM (active) and inactive; in assay [10] it was 34.6 µM (active) and inactive. The Potency entry in assay [9], in assay [3], in assay [4], in assay [5], in [6] and in [7] was “inactive” throughout. Besides, the Potency entry in assay [8] is “inactive”.
In the case of `CN1CCN(Cc2cc(-c3ccc4[nH]c(=O)oc4c3)co2)[C@@H](c2ccc(F)cc2)C1`, the Potency entry in assay [1], in [2], in [7] and in assay [8] was “inactive” in each case. The Potency in assay [10] was 26.5 µM (active).
Take `Nc1ccc(C(=O)O)c(O)c1`: the Potency result in assay [1], in assay [9], in assay [3], in assay [4], in [10] and in assay [5] was “inactive” each time. In addition, the Potency entry in assay [6] and in [7] was “inactive” in each case.
Regarding `O=C(O)Cc1ccccc1Nc1c(Cl)cccc1Cl`, the Potency result in assay [1], in [9], in assay [3], in assay [4], in [10] and in [5] was “inactive” in each case. The Potency entry in assay [6], in assay [7] and in [8] was “inactive” each time.
`c1cnccn1`: the Potency result in assay [1], in [9], in assay [3], in assay [4], in [10] and in assay [5] was “inactive” throughout. The Potency entry in [6], in assay [7] and in assay [8] was “inactive” in each case.
Take `COC(=O)c1ccccc1C`: the Potency result in [1], in assay [9], in assay [3], in assay [4], in [10] and in assay [5] was “inactive” throughout. In addition, the Potency result in assay [6], in assay [7] and in [8] was “inactive” throughout.
